Compounds with a hit are over-represented: about 3.6% of the library has one in this group of screens.
GCN5L2 inh: qHTS Assay for Inhibitors of GCN5L2. Histone acetyltransferase KAT2A (Homo sapiens), Q92830. GCN5L2 HAT assay, ThioGlo1 CoA-SH fluorescence. Potency, µM (doses to about 58.9 µM), for inactives: at the highest dose activity change, negative = inhibition, usual class: inhibitors. actives 0.21% (n = 390,000). AID 504327, 2011; further: on the % scale 0 is the no-effect control and ±100 the full control effect
Target sequence (Q92830 whole entry, looked up): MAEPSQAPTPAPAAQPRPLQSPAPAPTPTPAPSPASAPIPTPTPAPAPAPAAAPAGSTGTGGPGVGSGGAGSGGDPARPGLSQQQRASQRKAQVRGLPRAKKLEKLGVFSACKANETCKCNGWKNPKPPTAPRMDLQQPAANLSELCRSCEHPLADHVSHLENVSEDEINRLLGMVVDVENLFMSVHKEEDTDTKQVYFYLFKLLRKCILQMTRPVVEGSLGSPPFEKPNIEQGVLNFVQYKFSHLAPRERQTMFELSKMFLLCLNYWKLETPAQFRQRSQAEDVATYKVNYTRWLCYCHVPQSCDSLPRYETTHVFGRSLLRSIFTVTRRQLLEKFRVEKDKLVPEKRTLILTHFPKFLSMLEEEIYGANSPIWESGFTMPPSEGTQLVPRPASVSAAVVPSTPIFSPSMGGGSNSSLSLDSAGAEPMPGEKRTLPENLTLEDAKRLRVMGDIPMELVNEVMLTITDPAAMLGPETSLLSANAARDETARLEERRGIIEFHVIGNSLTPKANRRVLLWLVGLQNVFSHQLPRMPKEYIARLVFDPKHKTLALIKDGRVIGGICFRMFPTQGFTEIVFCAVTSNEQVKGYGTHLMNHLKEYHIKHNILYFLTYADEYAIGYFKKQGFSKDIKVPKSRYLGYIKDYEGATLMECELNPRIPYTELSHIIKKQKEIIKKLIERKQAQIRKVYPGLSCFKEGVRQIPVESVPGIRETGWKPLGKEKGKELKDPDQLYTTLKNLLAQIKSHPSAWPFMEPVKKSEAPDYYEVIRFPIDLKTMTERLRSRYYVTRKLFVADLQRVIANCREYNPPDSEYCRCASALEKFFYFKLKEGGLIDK
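Preincubate 20nM GCN5L2 with compound 15 min, RT → add 50uM ThioGlo1 + 75uM H3(1-25) + 70uM acetyl-CoA → read fluorescence 0 and 20 min. Primary qHTS; fluorescent artifacts likely.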
IMPase Li inh: qHTS Assay for Identifying the Cell-Membrane Permeable IMPase Inhibitors: Potentiation with Lithium. CHO-M1 cells, IP1 TR-FRET (IP-One), carbachol + lithium. Potency, µM (series often up to 59.4 µM), without a hit: top-dose activity, negative = IMPase inhibition, actives largely listed as inhibitors. actives 0.35% (n = 210,000). AID 1457, 2008;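 further: IP1 builds up when IMPase is blocked and the TR-FRET signal falls; plate controls were basal vehicle for no effect and high inhibitor control for full effect; nearly all actives have a fitted effect of over 50% in size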
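Readout is a homogeneous TR-FRET IP1 immunoassay (Ex 320, Em 665 and 620), where raised cytosolic IP1 lowers signal. Cells were CHO-M1 treated 30 min at 37C with test compounds plus a little lithium; AC50 values came from Hill-equation fitting.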
NPSR antagonist: qHTS Assay for Antagonists of the Neuropeptide S Receptor: cAMP Signal Transduction | Potency, µM (top dose mostly 38.3 µM), inactives show at the highest dose activity change, negative = inhibition, hits mostly inhibitors | AID 1461, 2008 | actives 1% (n = 220,000) | CHO-NPSR cells, cAMP TR-FRET, antagonist mode; further: on the % scale 0 is the no-effect control and ±100 the full control effect; nearly all actives have a fitted effect of over 50% in size
Sfp inh: qHTS Assay for Inhibitors of Bacillus subtilis Sfp phosphopantetheinyl transferase (PPTase); actives 3.5% (n = 310,000); 4'-phosphopantetheinyl transferase ffp (Bacillus subtilis), Q9F4F7; Potency, µM, for inactives: largest response in the series, negative = inhibition, actives largely listed as inhibitors; Biochemical Sfp PPTase activity, qHTS; AID 1490, 2009;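 further: the enzyme is Sfp with the accession as filed and its product quenches rhodamine fluorescence; 0% = enzyme reaction without inhibitor and -100% = no enzyme wells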
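Buffer: 50 mM Hepes-Na pH 7.6, 10 mM MgCl2, 0.01% Nonidet P-40, 0.01% BSA. Enzyme 15 nM, pre-exposed to compound 15 min; substrates then added and fluorescence change tracked over 30 min.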
JMJD2E inh: qHTS Assay for Inhibitors of Human Jumonji Domain Containing 2E (JMJD2E) | Potency, µM (series often up to 57.1 µM), for inactives: top-dose activity change, negative = inhibition, hits mostly inhibitors | JMJD2E catalytic domain, FDH-coupled NADH fluorescence (FDH is formaldehyde dehydrogenase) | actives 1.6% (n = 230,000) | Lysine-specific demethylase 4E (Homo sapiens), B2RXH2 | AID 2147, 2009; active means well fitted inhibition curve with a large enough effect, not every such curve was filed as active; inconclusive means small, poorly fitted or top-dose-only effect, or another doubt; inactive means no such curve, though single readings can be large or run the other way;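 further: 0% = wells with enzyme and -100% = buffer wells without enzyme; nearly all actives have a fitted effect of over 50% in size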
Epigenetic derep: Quantitative High-Throughput Screen for Regulators of Epigenetic Control | murine LDR cells, GFP reporter derepression, 30 h | Potency, µM (doses to about 53.9 µM), without a hit: at the highest dose GFP activation, hits mostly activators | actives 0.2% (n = 280,000); further: % of control where 0% means no effect; nearly all actives have a fitted effect of over 60% in size
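In this reporter-derepression format, murine cells bearing a silenced integrated CMV-GFP locus incubate with test compound (30 h, 37 C), then are washed and imaged; fluorescent objects of 20–120 um count as induced cells.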
Active calls of the source: *; ? = inconclusive; nt = no result shown; [ ] = dose if it differs, or a comment. Unless noted, the call rests on the fitted dose curve; in most records, active means well fitted curve in the direction sought with a large enough effect; inconclusive means small, poorly fitted or top-dose-only effect, or another doubt; inactive means no such curve, though single readings can be large; an effect the other way counts as inactive or inconclusive. Potency means the concentration at half of the fitted maximal effect.

SMILES | GCN5L2 inh | IMPase Li inh | NPSR antagonist | Sfp inh | JMJD2E inh | Epigenetic derep
COc1ccccc1C(=O)NC(=S)Nc1cccnc1Cl | -13% | nt | nt | 45µM* | nt | nt
CNC(=S)Nc1cccc(C(=O)O)c1 | -14% | -2% | 13% | 56µM* | 7% | 1%
COC(=O)C1=C(C)N(CCc2ccccc2)C(=O)/C1=C\c1ccco1 | -11% | 18% | -52% | 50µM* | 5% | ?
O=C(CSc1oc(-c2ccc(F)cc2)nc1S(=O)(=O)c1ccccc1)NC1CCCCC1 | -2% | nt | nt | nt | nt | 2%
COc1ccc(-n2c(SCC(=O)Nc3cc(C)cc(C)c3)nc3c(oc4ccccc43)c2=O)cc1 | -2% | nt | nt | nt | nt | 1%
COc1ccc(N(C(=O)c2ccc(S(=O)(=O)N3CCOCC3)cc2)C2C=CS(=O)(=O)C2)cc1 (stereo unspecified) | 2.2µM* | 8%[38.3 µM] | 1%[46.1 µM] | 5% | -2% | 0%
Cc1cccc(CSc2cccc3cccnc23)c1 | -17% | -5%[38.3 µM] | 3.2µM* | -21% | ? | 1%
CC(C)(C)N1C(=O)[C@H]2[C@H]3[C@H](O)[C@H](O)C/C(=N/NC(=O)OCc4ccccc4)[C@H]3CC[C@@H]2C1=O | nt | nt | nt | 6% | nt | 1%[10.1 µM]
Cc1cc(SCC(N)=O)nc(SCC(=O)c2ccccc2)n1 | -3% | 28%[38.3 µM] | 7%[46.1 µM] | 45µM* | 0% | 0%
c1nc(NCCN2CCOCC2)c2c3c(sc2n1)CCCCC3 | -2% | 15%[38.3 µM] | -4%[46.1 µM] | 9% | -1% | -1%
CC1CCN(CCCCOc2ccccc2Br)CC1 | -7% | 17% | 0% | 50µM* | 3% | 2%
O=C(NNc1nc(=O)c2cccnc2s1)c1ccccc1O | -3% | 1% | -2% | 20% | 14µM* | -1%
CO[C@H]1COC(=O)C/C=C\[C@H](C)[C@@H](OC)COC(=O)C/C=C\[C@@H]1C | nt | nt | nt | 13% | nt | 1%[10.1 µM]
Cc1cc(=O)oc2cc(NC(=O)C(CCCCN)NC(=O)C(CC3CCCCC3)NC(=O)OCC3c4ccccc4-c4ccccc43)ccc12 (stereo unspecified) | 1% | nt | nt | -10% | nt | nt
c1ccc(CSc2nnc(-c3ccco3)o2)cc1 | -4% | nt | 16% | 13% | 2% | 0%
CCOc1ccc(N(C)C(=O)C2CCN(S(=O)(=O)c3c(C)noc3/C=C/c3ccc(C)cc3)CC2)cc1 | -8% | nt | nt | nt | nt | -2%
CCCCOC(=O)Cn1c(=O)n(CC(=O)OCCCC)c2ccccc21 | 0% | -12%[38.3 µM] | -19%[46.1 µM] | 20% | 3% | 0%
CC(=O)Oc1cc2c3c(c1)/C(=C1/SC(=S)NC1=O)C(=O)N3C(C)(C)C=C2C | -8% | nt | ? | 35µM* | -12% | -1%
NC(N)=NCCC[C@H](N)C(=O)N1CCC[C@H]1C(=O)N1CCC[C@H]1C(=O)NCC(=O)N[C@@H](Cc1ccccc1)C(=O)N[C@@H](CO)C(=O)N1CCC[C@H]1C(=O)N[C@@H](Cc1ccccc1)C(=O)O | 6% | nt | nt | -1% | nt | nt
Cc1nc(NCc2ccco2)c2c(C)c(C)sc2n1 | 1% | 32%[38.3 µM] | -9%[46.1 µM] | -28% | ? | 8%
Cc1oc(-c2ccc3ccccc3c2)nc1CN(C)C(C)c1ccncn1 (stereo unspecified) | -5% | 4% | 1% | 22µM* | -8% | -1%
c1coc(-c2nc3nc4ccccc4nc3n2CC2CCCO2)c1 (stereo unspecified) | 1%[0.501 µM] | -8%[38.3 µM] | -10%[46.1 µM] | 79µM* | ? | 0%
COc1ccc(Nc2cc(C(=O)NCCCN(C)Cc3ccccc3)c3ccccc3n2)cc1OC | 2% | nt | nt | nt | nt | -1%
Cc1ccc2c(c1)c(C)cc[n+]2Cc1ccccc1 | 0% | nt | 7%[46.1 µM] | 18% | ? | -1%
O=C(Nc1nccs1)c1ccccn1 | -8% | 0% | 5% | 79µM* | 26% | -1%
SMILES | GCN5L2 inh | IMPase Li inh | NPSR antagonist | Sfp inh | JMJD2E inh | Epigenetic derep
CC(=O)Nc1ccn(C2OC(C(COC(C)=O)NC(=O)C(Cc3ccccc3)NC(=O)OC(C)(C)C)C(OC(C)=O)C2OC(C)=O)c(=O)n1 (stereo unspecified) | nt | nt | nt | 7% | nt | nt
CCc1nc(N2CCN(Cc3ccc4c(c3)OCO4)CC2)c2oc3ccccc3c2n1 | ? | 35%[38.3 µM] | ? | 35µM* | ? | 0%
Cc1ccc(C)c(N2CCN(Cc3nnnn3C3CCCCC3)CC2)c1 | -7% | 37%[38.3 µM] | -11%[46.1 µM] | 79µM* | -21% | 4%
c1ccc(C2CN3CCSC3=N2)cc1 (stereo unspecified) | -1% | 24% | -12%[46.1 µM] | 11% | 6% | -1%
COc1ccc(Cc2nnc(N)s2)cc1 | 0% | -1%[38.3 µM] | 3%[46.1 µM] | ? | -6% | 0%
O=C(NC1=C(Nc2ccc(Cl)cc2)C(=O)c2ccccc2C1=O)c1ccccc1 | -6% | 10% | -6% | 56µM* | ? | -3%
Cc1ccc(C)c2[nH]c(=O)c(CN(Cc3ccc4c(c3)OCO4)Cc3nnnn3Cc3ccco3)cc12 | -7% | 22%[38.3 µM] | ? | 50µM* | ? | -1%
O=[N+]([O-])c1ccc(/C=N/NC2=NS(=O)(=O)c3ccccc32)cc1 | -8% | -4% | -28% | -1% | -3% | 3%
COc1cc(CCN2C(=O)N[C@@H](c3ccccc3)C(C(C)=O)=C2C)cc(OC)c1OC | nt | 14% | nt | -17% | 8% | 0%
c1ccc(CNc2nc(-c3ccccc3)nc3ccccc23)cc1 | -9% | nt | nt | 17% | nt | nt
O=c1cc(O)sc2ccccc12 | -8% | -9% | -2%[46.1 µM] | 9% | 3% | 1%
CC(=O)NCCNc1nc(-c2cccnc2)nc2ccccc12 | -8% | -7% | nt | 17% | nt | nt
Cc1ccccc1-c1noc(-c2ccccc2OCC(=O)Nc2cccc([N+](=O)[O-])c2)n1 | -2% | nt | nt | nt | nt | -5%
O=C(/C=C\c1ccco1)c1ccc(NC(=O)c2ccco2)cc1 | -28% | 8% | 57% | 10µM* | ? | -5%

Assay outcomes (PubChem BioAssay)
